Experimental data published in PubChem BioAssay AID1259415 (National Center for Advancing Translational Sciences (NCATS), 2018).
Among all 410,000 compounds or so, about 18,000 (4.4%) were called active. Inconclusive results (about 7%) are left out. The full list was thinned out, with actives kept by preference. A number with no mark means an inactive call. Rule as the data show it: active = activity change below about -60%; inconclusive = no clear call, values can overlap the other calls; inactive = above about -39%.

assay: qHTS Assay for inhibitors of the human cytomegalovirus (HCMV); conditions: HFF cells, HCMV-luciferase reporter, 72 h; at 57.5 µM; active compounds read low
From the text: NCGC Assay Overview: Infection with human cytomegalovirus (HCMV) continues to pose significant threats for pregnant women and immunocompromised hosts. HCMV causes serious morbidity and mortality in transplant recipients, and congenital HCMV is the leading infectious cause of mental retardation and deafness in children. In the 1990s, the annual costs associated with the disease burden of congenital CMV were estimated at around $2 billion. A HCMV vaccine is not available yet and HCMV therapies result in intolerable side effects and emergence of drug resistant viruses. […] Towards this goal we have developed and characterized a luciferase HCMV reporter that was initially used in 96 well plates and then optimized to 1536-well plates for utilization in screening of the MLSMR collection, the NGCG diversity collection and the NCGC Pharmaceutical Collection of approved and investigational drugs.
NCGC Assay Protocol Summary:
This is a cell-based assay for HCMV inhibition in HFFs cells. The screening used 2 compound doses and the HCMV-luciferase at MOI of 1 PFU/cell. Cells were treated and infected with HCMV. At 72 h post infection cell lysates were collected and luciferase activity was determined using the Glomax-Multi + Detection System (Promega, Madison, WI). Data were normalized to the controls for basal activity (buffer only) and known HCMV inhibitors Salinmoycin.
1536-well assay protocol for the assay:
(1) Add 3 ul CMV/HFF cell culture. 1000 cells/well in DMEM nirmal media.
(2) Incubate 16 hr at 37C.
(3) Add 23 nl control compound, 10uM of Salinomycin.
(4) Add 23 nl compounds in DMSO solution.
(5) Add 3 ul CMV suspension. Final 1 puf/ul, Virus stock 2000pfu/ul
(6) Incubate 72 hrs at 37C.
(7) Add 4 ul OneGlo Luc Reagent.
(8) Incubate 5 min at room temperature.
% is scaled to controls: 0 for no effect and ±100 for the full control effect.

| SMILES | activity change, negative = inhibition |
| --- | --- |
| O=C(/C=C/c1ccc(OCc2c(F)cccc2Cl)cc1)N1CCOCC1 | -85.8% (active) |
| O=C(CCc1nc2sc3c(c2c(=O)[nH]1)CCCC3)NCC(=O)Nc1ccccc1Br | -4.74% |
| COc1ccccc1CNc1nc2ccc(Cl)cc2n2cnnc12 | 25.8% |
| C=CCN(c1ccc(C(=O)Nc2cc(C)cc(C)c2)cc1)S(C)(=O)=O | -28.7% |
| CC(C)NC(=O)N1CCN(c2ccncc2S(=O)(=O)N2CCCCC2)CC1 | 9.43% |
| O=C(C1CC1)N1N=C(c2ccc(Br)cc2)CC1(O)C(F)(F)F (stereo unspecified) | 10% |
| CCOc1ccc(C(=O)Nc2ccc3nc4c(c(Nc5ccccc5OC)c3c2)CCCC4)cc1 | -83.9% (active) |
| O=C(c1ccc(Cl)cc1)N1N=C(c2ccccn2)CC1(O)C(F)(F)F (stereo unspecified) | -98.8% (active) |
| Cc1cc(C)c2nc(SCC(=O)N(C)C3CCS(=O)(=O)C3)cc(C)c2c1 (stereo unspecified) | 25.8% |
| CCOC(=O)c1cnc(-n2nc(C)cc2C)nc1NNc1cc(C)nc(-c2ccccc2)n1 | -1.83% |
| Cc1nn2c(=O)cc(COC(=O)c3cccc(NC(=O)COc4ccccc4Cl)c3)nc2s1 | 14% |
| Cc1ccc(-c2nc3cccc(C)n3c2Nc2ccc3c(c2)OCCO3)cc1 | 76% |
| COc1cc(Br)cc2cc(S(=O)(=O)c3ccccc3)c(=O)oc12 | 14.3% |
| CCCN(C(=O)Cn1cc(S(=O)(=O)N2CCN(c3ccccc3F)CC2)c2ccccc2c1=O)c1cccc(C)c1 | -13.9% |
| CC1CCC(NS(=O)(=O)c2ccc3c(c2)CC(=O)N3)CC1 (stereo unspecified) | 23.2% |
| COc1ccc(S(=O)(=O)NCc2cccn2Cc2cccc(C)c2)cc1Cl | -8.25% |
| CN1CCN(S(=O)(=O)c2ccc(N3CCN(c4ccccc4O)CC3)c([N+](=O)[O-])c2)CC1 | -9.97% |
| COc1cc(NC(=O)Nc2ccc(C)cc2)cc([N+](=O)[O-])c1 | -63.5% (active) |
| CC[C@]1(O)C[C@@H]2CN(CCc3c([nH]c4ccccc34)[C@@](C(=O)OC)(c3cc4c(cc3OC)N(C)[C@H]3[C@@](O)(C(=O)OC)[C@H](OC(C)=O)[C@]5(CC)C=CCN6CC[C@]43[C@@H]65)C2)C1 | -99.7% (active) |
| CCCn1c(C(C)Nc2nc(-c3ccc(C)cc3)cs2)nc2cc(Cl)c(N3CCCCC3)cc21 (stereo unspecified) | 2.56% |
| COc1ccc(S(=O)(=O)N(C)CC(=O)Nc2ccc3c(c2)OCCO3)cc1OC | 51.4% |
| Cc1cc2nnc(SCC(=O)N3CCN(c4ccccc4)CC3)n2c(N)n1 | 2.88% |
| Cc1ccc(OCC(=O)Nc2cccc3c2CCCC3)cc1C | -12.3% |

| SMILES | activity change, negative = inhibition |
| --- | --- |
| Cc1nc(CNS(=O)(=O)c2ccc(Oc3ccccc3)cc2)cs1 | -90.1% (active) |
| CCOc1ccc(Br)cc1CSC(=N)N | -73.3% (active) |
| CCc1ccc(NC(=O)c2cc(S(=O)(=O)N3CCCC(C)C3)cn2C)cc1 (stereo unspecified) | -13.1% |
| CCCCN(C)C(=O)c1ccc2c(c1)N(CC)C(=O)c1ccccc1S2(=O)=O | -8.24% |
| CCc1ccc2oc(=O)cc(CN3CCCCC3C)c2c1 (stereo unspecified) | -19% |
| O=c1c2ccccc2ncn1CCc1ccncc1 | 16.6% |
| CCOc1cccc(=NC2CCCCC2)c2c(C)[nH]c(C)c12 | -110% (active) |
| CCCN(c1ccc(C)cc1)c1nc(=O)c2cccnc2s1 | -20.6% |
| COc1ccccc1-c1nnc(SCC(N)=O)o1 | 64.6% |
| O=C1NC(=Nc2ccc(Cl)cc2)SC1Cc1cccc(Cl)c1Cl (stereo unspecified) | -64.5% (active) |
| COc1ccc(OC)c(NC(=O)/C=C/c2ccc(C)o2)c1 | 33% |
| Cc1ccc(NC(=O)Cc2ccc(NC(=O)N3CCCCc4ccccc43)cc2)cc1 | 2.61% |
| O=C(Nc1ccc2nc(SCC(=O)N3CCCc4ccccc43)sc2c1)c1ccc(F)cc1 | -5.14% |
| Cc1cc(C)c2oc(C(=O)Nc3ccc(S(=O)(=O)N4CCCCCC4)cc3)cc(=O)c2c1 | -9.78% |
| CN(NC(=O)c1ccccc1F)c1nc(C(F)(F)F)nc2ccccc12 | -62.6% (active) |
| CN(C)S(=O)(=O)c1ccc(N2CCCC2=O)c([N+](=O)[O-])c1 | -23.4% |
| CCOc1ccc(-c2cc(C)[n+](CCN(CC)CC)c(-c3ccc(OCC)cc3)c2)cc1 | -97.6% (active) |
| Cc1ccc(CS(=O)(=O)CCC(=O)NC2CC2)cc1 | -21.8% |
| CCN1CCc2nc(NC(=O)c3cc(F)c(F)cc3Cl)sc2C1 | -0.35% |
| CCOC(=O)c1scc(-c2ccc(C)cc2)c1S(=O)(=O)Nc1cc(C)ccc1C | -16.6% |
| COc1cccc(CNC(=O)C2CCC(CNS(=O)(=O)c3cccs3)CC2)c1 (stereo unspecified) | -3.87% |
| COc1ccc(Cc2nnc(SC)[nH]c2=O)cc1 | -30.1% |
| C=CCNC(=O)COc1coc(CN2CCN(Cc3ccccc3)CC2)cc1=O | -9% |
